An excerpt weighted towards active compounds, which were near 2.4% of everything screened.
Pol iota inh – qHTS for Inhibitors of Polymerase Iota; hit rate 1% among 390,000; Potency, µM (doses to about 115 µM), without a hit: at the top dose activity, negative = inhibition, most hits filed as inhibitors; Pol iota fluorescent replication assay, 10 min; AID 588590, 2011; further: potency means the concentration at half of the fitted maximal effect
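Pol iota at 10 nM preincubated 15 min with compounds at room temperature; reaction started with fluorescent substrate, 50 nM final. Fluorescence read kinetically at 0 and 10 min; buffer-only wells as negative control.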
Pol eta inh-1 – qHTS for Inhibitors of Polymerase Eta; DNA polymerase eta (Homo sapiens), Q9Y253; recombinant Pol eta, fluorescent DNA replication assay; Potency, µM (doses to about 114 µM), inactives show at the highest dose activity change, negative = inhibition, hits mostly inhibitors; hit rate 1.2% among 390,000; AID 588591, 2011; further: potency means the concentration at half of the fitted maximal effect; on the % scale 0 is the no-effect control and ±100 the full control effect
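Pol eta (10 nM) was preincubated with compounds for 15 min at room temperature, after which fluorescent replication substrate (50 nM final) was added to start the reaction. Fluorescence was read kinetically at 0 and 10 min.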
FEN1 inh-1 – qHTS Assay for the Inhibitors of Human Flap endonuclease 1 (FEN1); P39748; Recombinant FEN1 flap cleavage, fluorescence, 15 min; Potency, µM (series often up to 114 µM), inactives show at the top dose activity change, negative = inhibition, hits mostly inhibitors; hit rate 0.35% among 390,000; AID 588795, 2011; further: potency means the concentration at half of the fitted maximal effect; on the % scale 0 is the no-effect control and ±100 the full control effect; nearly all actives have a fitted effect of over 65% in size
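Read-out was taken twice, immediately and after 15 min, following addition of 50 nM substrate to 10 nM FEN1 that had sat with test compound for 15 min at room temperature. Curves came from a four-parameter Hill model.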
TDP1 block – qHTS Assay for Inhibitors of Tyrosyl-DNA Phosphodiesterase (TDP1) | recombinant TDP1, AlphaScreen DNA substrate cleavage | Potency, µM (titrated, usually from 130 µM), for the others: top-dose activity change, negative = inhibition, usual class: inhibitors | hit rate 0.28% among 350,000 | AID 485290, 2010; further: potency means the concentration at half of the fitted maximal effect; on the % scale 0 is the no-effect control and ±100 the full control effect; nearly all actives have a fitted effect of over 40% in size
Target sequence (Q9NUW8 whole entry, looked up): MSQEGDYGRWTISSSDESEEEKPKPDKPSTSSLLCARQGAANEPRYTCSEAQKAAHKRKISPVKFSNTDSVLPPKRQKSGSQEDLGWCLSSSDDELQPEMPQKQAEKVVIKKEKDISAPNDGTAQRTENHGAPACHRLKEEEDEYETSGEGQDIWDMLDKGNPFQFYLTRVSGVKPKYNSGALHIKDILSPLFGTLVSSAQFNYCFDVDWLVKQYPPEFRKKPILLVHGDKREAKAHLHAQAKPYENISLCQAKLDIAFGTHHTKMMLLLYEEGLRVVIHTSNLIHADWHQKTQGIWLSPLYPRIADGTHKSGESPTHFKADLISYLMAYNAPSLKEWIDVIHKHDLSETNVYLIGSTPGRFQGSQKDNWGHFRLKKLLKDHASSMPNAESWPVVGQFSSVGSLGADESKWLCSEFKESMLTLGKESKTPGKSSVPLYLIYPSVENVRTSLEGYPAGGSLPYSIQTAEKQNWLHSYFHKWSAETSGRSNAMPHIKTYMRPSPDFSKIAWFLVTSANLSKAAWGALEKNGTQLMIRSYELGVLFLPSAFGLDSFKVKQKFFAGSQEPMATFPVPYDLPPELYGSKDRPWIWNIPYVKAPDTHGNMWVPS
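Recombinant human Tdp1 (E. coli-expressed, 1 nM final) preincubated with compounds 15 min at room temperature, then 5'-biotin/3'-phosphotyrosine-FITC DNA substrate (15 nM final) added for 5 min. AlphaScreen beads (10 ug/ml final) added 10 min; cleavage lowers signal.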
Pol kappa inh-1 – qHTS for Inhibitors of Polymerase Kappa; Potency, µM (doses to about 107 µM), for inactives: at the top dose activity, negative = inhibition, hits mostly inhibitors; DNA polymerase kappa (Homo sapiens), Q9UBT6; AID 588579, 2011; hit rate 0.53% among 400,000; purified Pol kappa, fluorescent DNA synthesis assay, 10 min; further: potency means the concentration at half of the fitted maximal effect; on the % scale 0 is the no-effect control and ±100 the full control effect
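Activity was followed as the change in fluorescence between reads at 0 and 10 min after starting the reaction with 50 nM substrate. Beforehand, 10 nM polymerase had been preincubated with compound for 15 min at room temperature.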
POLB inh – qHTS Assay for Inhibitors of DNA Polymerase Beta; P06746; Pol beta primer extension/strand displacement, fluorescence kinetic; Potency, µM (series often up to 114 µM), without a hit: at the top dose activity change, negative = inhibition, most hits filed as inhibitors; hit rate 1.3% among 340,000; AID 485314, 2010; further: potency means the concentration at half of the fitted maximal effect; on the % scale 0 is the no-effect control and ±100 the full control effect
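Values derive from four-parameter Hill fits of normalized kinetic data: reads at 0 and 10 min following addition of 50 nM substrate to 10 nM Pol beta preincubated 15 min with compound.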
BAZ2B inh – qHTS Assay for Inhibitors of BAZ2B: Hit Validation; shares compounds with Pol kappa inh-1; AlphaScreen BAZ2B / biotin-H3K14Ac peptide displacement; Potency, µM, hits mostly inhibitors; hit rate 100% among 25; AID 588809, 2011; calls by dose curve
BAZ2B bead ctr – qHTS Assay for Inhibitors of BAZ2B: Hit Validation in AlphaScreen Counterscreen | 25 tested, under 10 active | AlphaScreen biotin-His6 peptide bead counterscreen, signal decrease | shares compounds with Pol kappa inh-1 | Potency, µM (top dose mostly 57.1 µM), for the others: at the top dose activity change, negative = inhibition, most hits filed as inhibitors;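 active means clear concentration-dependent signal drop in the bead assay lacking the target, so a primary-screen artifact; inconclusive means weak, partial or single-dose response; inactive means no response, so a real primary hit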
TbPGK inh – qHTS for inhibitors of Phosphogylcerate Kinase: Hit Validation Screen; shares compounds with Pol kappa inh-1; TbPGK coupled GAPDH assay, Kinase-Glo luminescence; Potency, µM (top dose mostly 57.5 µM), inactives show top-dose activity change, negative = inhibition, hits mostly inhibitors; hit rate 79% among 500; further: potency means the concentration at half of the fitted maximal effect; on the % scale 0 is the no-effect control and ±100 the full control effect; nearly all actives have a fitted effect of over 65% in size
POLI cherry-pick – qHTS for Inhibitors of Polymerase Iota: Confirmatory Assay for Cherry-picked Compounds. Pol iota primer extension, TAMRA/BHQ fluorescence. Potency, µM, usual class: inhibitors. hit rate 77% among 1,500. AID 720496, 2013. shares compounds with Pol kappa inh-1; further: potency means the concentration at half of the fitted maximal effect
Pol kappa inh-2 – qHTS for Inhibitors of Polymerase Kappa: Confirmatory Assay for Cherry-picked Compounds | shares compounds with Pol eta inh-1 | hit rate 76% among 920 | Potency, µM, actives largely listed as inhibitors | purified Pol-kappa, fluorescent strand-displacement substrate | AID 720501, 2013; further: potency means the concentration at half of the fitted maximal effect
Pol eta inh-2 – qHTS for Inhibitors of Polymerase Eta: Confirmatory Assay for Cherry-picked Compounds | AID 720502, 2013 | Potency, µM, actives largely listed as inhibitors | hit rate 64% among 2,600 | Pol eta primer extension, TAMRA/BHQ fluorescence, 10 min | shares compounds with Pol eta inh-1; further: potency means the concentration at half of the fitted maximal effect
FEN1 inh-2 – qHTS Assay for the Inhibitors of FEN1: Confirmatory Assay for Cherry-picked Compounds. AID 720498, 2013. Potency, µM, usual class: inhibitors. hit rate 79% among 880. FEN1 flap cleavage, TAMRA/BHQ2 fluorogenic DNA substrate. shares compounds with FEN1 inh-1; further: potency means the concentration at half of the fitted maximal effect; nearly all actives have a fitted effect of over 60% in size
Active calls of the source: *; ? = inconclusive; . = no result given; [ ] = dose if it differs, or a comment. Unless noted, the call rests on the fitted dose curve; in most records, active means well fitted curve in the direction sought with a large enough effect; inconclusive means small, poorly fitted or top-dose-only effect, or another doubt; inactive means no such curve, though single readings can be large; an effect the other way counts as inactive or inconclusive.

SMILES | Pol iota inh | Pol eta inh-1 | FEN1 inh-1 | TDP1 block | Pol kappa inh-1 | POLB inh | POLI cherry-pick | Pol eta inh-2 | others
CCN(CC(=O)Nc1c(F)cccc1F)C(=O)/C=C/c1ccc2ccccc2n1 | 4.5µM* | 1.1µM* | 50µM* | . | 8.9µM* | . | 9.5* | 19* | BAZ2B inh=14*;BAZ2B bead ctr=?;FEN1 inh-2=76*
N/C(=N\[N+](=O)[O-])N/N=C/c1ccc(O)cc1 | 7% | -7% | -8% | 0% | 0% | 9% | . | .
CC(C)N1C(=O)/C(=C/C=C/c2ccco2)C(=O)N(Cc2ccco2)C1=O | ? | 2.5µM* | 56µM* | 6% | 22µM* | 22µM* | 19* | 9.5*
C[C@]12C=CC(=O)C=C1CCC1C2=CC[C@]2(C)[C@@H](C(=O)CN3CCN(c4cc(N5CCCC5)nc(N5CCCC5)n4)CC3)CC[C@@H]12 (stereo partly drawn) | -12%[58.9 µM] | ? | . | 12% | . | 24%[57.1 µM] | . | .
COc1cc(C(c2c(C)[nH]n(-c3ccccc3)c2=O)c2c(C)[nH]n(-c3ccccc3)c2=O)cc(OC)c1OC | -101% | -4% | ? | 3% | -13% | ? | . | .
CC1=C2C(=O)C3C(CC=C4C[C@@H](O)CC[C@@]43C)[C@@H]2CC[C@]12O[C@@H]1C[C@H](C)CN[C@H]1C2C (stereo partly drawn) | . | . | . | 6% | 11%[60.1 µM] | . | . | .
Cc1cc(/C=C2\C(=O)NC(=O)N(c3ccc(Br)cc3)C2=O)c(C)n1-c1cc(C(=O)O)cc(C(=O)O)c1 | ? | 2.5µM* | ? | . | 2.8µM* | 28µM* | 21* | 12* | TbPGK inh=?;Pol kappa inh-2=3*;FEN1 inh-2=?
C=CC(C)=O | . | . | . | 1% | . | . | . | .
CCn1nc(/C=C/c2ccccc2)nc2c(=O)n(C)c(=O)nc1-2 | -92% | 0.79µM* | -14% | -3% | 1% | -11% | 0.75* | 0.76* | TbPGK inh=0.52µM*
O=C1NC(=O)N(CCc2ccc(F)cc2)C(=O)/C1=C/c1ccco1 | 13µM* | 20µM* | ? | . | ? | 3.2µM* | 67* | 48* | TbPGK inh=8.2µM*;FEN1 inh-2=76*
COc1ccc(-n2c(/C=C/c3ccc(O)c(OC)c3)nc3ccccc3c2=O)cc1 | -19% | -9% | -1% | -2% | 2% | -14% | . | .
COc1ccc(CN2C(=O)NC(=O)/C(=C\c3ccco3)C2=O)cc1 | ? | 8.9µM* | 28µM* | . | 25µM* | 13µM* | 27* | 27* | FEN1 inh-2=76*
Nc1ccc([N+](=O)[O-])cc1[N+](=O)[O-] | . | . | . | 17% | . | . | . | .
N#CC(Cl)Cl | . | . | . | -6% | . | . | . | .
O=C(O)CCn1cc(C=C2C(=O)NC(=S)NC2=O)c(-c2cc3ccccc3oc2=O)n1 | 40µM* | 20µM* | ? | -2% | ? | -25% | 67* | 30*
CCOC(=O)C1CCCN(c2ccc([N+](=O)[O-])c3nonc23)C1 (stereo not drawn) | 56µM* | 35µM* | ? | 6% | 25µM* | 14µM* | 38* | 76* | Pol kappa inh-2=84*;FEN1 inh-2=67*
COP(=S)(OC)Oc1ccc([N+](=O)[O-])c(C)c1 | . | . | . | 10% | 14%[60.1 µM] | . | . | .
COc1ccc(CNC(=O)c2ccc(C(C)C)cc2)cc1 | 42% | -8% | -9% | -4% | -10% | -5% | . | .
Cc1ccc(N2C(=O)NC(=O)/C(=C\c3cc(C)n(-c4sc5c(c4C#N)CCCC5)c3C)C2=O)cc1 | ? | 20µM* | ? | 8% | -37% | ? | 67* | 19* | FEN1 inh-2=76*
CCN1C(=O)/C(=C/c2ccc(N(CC)CC)cc2OC)C(=O)NC1=S | -10% | -4% | 12% | 1% | -4%[60.1 µM] | -15% | . | .
O=C1NC(=S)NC(=O)C1=Cc1cccn1-c1ccc(O)cc1 | 2.2µM* | 3.5µM* | 35µM* | -8% | 18µM* | 25µM* | 7.5* | 6* | TbPGK inh=16µM*;FEN1 inh-2=76*
O=C(Cc1cc(=O)oc2cc(O)ccc12)NN=Cc1ccc(N(CCCl)CCCl)cc1 | ? | 16µM* | 32µM* | . | ? | . | ? | ? | FEN1 inh-2=38*
C=C(Cl)Cl | . | . | . | 14% | . | . | . | .
O=C(O)Cc1ccc(-n2cccc2)cc1 | 13µM* | 3.5µM* | ? | 5% | 45µM* | 4.5µM* | 12* | 7.6* | BAZ2B inh=25*;BAZ2B bead ctr=?
O=C1NC(=O)N(c2ccccc2)C(=O)/C1=C/c1ccoc1 | 40µM* | 28µM* | ? | -10% | ? | ? | . | 76*
CC1=C(O)C(=O)[C@@H]2O[C@@H]2C1=O | . | . | . | -9% | -4%[19.4 µM] | . | . | .
Cc1cc(/C=C2/C(=O)NC(=O)N(c3ccc(Br)cc3)C2=O)c(C)n1C | -18%[58.9 µM] | -11% | 2% | -1% | -12% | -29% | . | .
O=C1NC(=O)N(Cc2ccc(F)cc2)C(=O)/C1=C\c1ccc(N2CCCC2)cc1 | 14µM* | 32µM* | ? | 5% | ? | 35µM* | 67* | 60*

Compound activity: PubChem BioAssay, National Center for Advancing Translational Sciences (NCATS)
